The supplement of paper PMC6089552
The whole screen tested about 3,200 compounds, of which about 300 (9.4%) showed activity. For the sample, actives were picked, then their nearest neighbours and some compounds at random.

System: A673/TR/shEF
Assay: cell viability (LOESS-normalised, relative to median of negative controls) (log2 ratio); higher = more viable cells (less compound effect), active = hit call of the paper (over 3 MAD below the median)
Conditions: treatment time: 72 h
Procedure, shortened: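 A673/TR/shEF Ewing sarcoma cells were plated at 1,500 per well in 384-well plates and cultured with or without doxycycline, added 24 h before compounds, to induce EWS-FLI1 shRNA knockdown. Library compounds at two or more concentrations, alongside DMSO controls, were applied for three days. Cell viability was measured by CellTiter-Glo luminescence on an Envision reader. Readings were LOESS-corrected per plate, divided by the median of negative controls and log2-transformed, and hits were wells lying at least three median absolute deviations from the median of all screened wells.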

[1] = 0.025 µM, library screen: screen1, EWS-FLI1 expression: high (no doxycycline)
[2] = 0.025 µM, library screen: screen1, EWS-FLI1 expression: low (doxycycline-induced shRNA knockdown)
[3] = 0.25 µM, library screen: screen1, EWS-FLI1 expression: high (no doxycycline)
[4] = 0.25 µM, library screen: screen1, EWS-FLI1 expression: low (doxycycline-induced shRNA knockdown)
[5] = 2.5 µM, library screen: screen1, EWS-FLI1 expression: high (no doxycycline)
[6] = 2.5 µM, library screen: screen1, EWS-FLI1 expression: low (doxycycline-induced shRNA knockdown)
[7] = 25 µM, library screen: screen1, EWS-FLI1 expression: high (no doxycycline)
[8] = 25 µM, library screen: screen1, EWS-FLI1 expression: low (doxycycline-induced shRNA knockdown)
[9] = 0.25 µM, library screen: screen2, EWS-FLI1 expression: high (no doxycycline)
[10] = 0.25 µM, library screen: screen2, EWS-FLI1 expression: low (doxycycline-induced shRNA knockdown)
[11] = 2.5 µM, library screen: screen2, EWS-FLI1 expression: high (no doxycycline)
[12] = 2.5 µM, library screen: screen2, EWS-FLI1 expression: low (doxycycline-induced shRNA knockdown)

Measured: cell viability (log2)

N#CC(C#N)=Cc1ccc(O)cc1
inactive: [1] 0.0481 | [2] 0.0237 | [3] 0.0596 | [4] 0.0262 | [5] 0.0426 | [6] 0.0755 | [7] 0.0734 | [8] 0.0191

N#CC(C#N)=Cc1ccc(O)c(O)c1
inactive: [1] 0.0488 | [2] -0.0484 | [3] 0.042 | [4] -0.0954 | [9] 0.172 | [10] 0.124 | [5] 0.0531 | [6] -0.000697 | [11] 0.143 | [12] 0.061 | [7] -0.0656 | [8] 0.016

N#CC(C#N)=Cc1ccc([N+](=O)[O-])c(O)c1
0.311: [3]
inactive: [2] 0.0132 | [4] -0.0619 | [9] 0.0683 | [10] 0.016
0.298: [1]
active: [5] -0.131 | [6] -0.169 | [11] -0.559 | [12] -0.298 | [7] -0.408 | [8] -0.158

COc1cc(C=C(C#N)C#N)cc(O)c1O
inactive: [9] 0.15 | [10] 0.104 | [11] 0.12 | [12] 0.124

N#CC(C#N)=Cc1cc(O)c(O)c([N+](=O)[O-])c1
0.283: [3]
inactive: [1] 0.235 | [2] -0.0184 | [4] 0.00958 | [6] -0.0107 | [8] 0.176
active: [5] -0.167 | [7] -0.153

N#CC(C#N)=Cc1cc(O)c(O)c(O)c1
inactive: [1] -0.0494 | [2] 0.0428 | [3] 0.0608 | [4] -0.0659 | [9] 0.269 | [10] 0.131 | [5] -0.0151 | [6] 0.0163 | [11] 0.19 | [12] 0.0774 | [7] 0.0348 | [8] 0.1

C[N+](C)(C)CCOC(=O)CBr
inactive: [9] 0.173 | [10] 0.097 | [11] 0.0892 | [12] 0.139

COc1ccc2c(c[n+](C)c3c4cc5c(cc4ccc23)OCO5)c1OC
inactive: [9] 0.273 | [10] 0.121 | [11] 0.106 | [12] 0.0124

CN1CC[C@@]23CCCC[C@@H]2[C@@H]1Cc1ccc(O)cc13
inactive: [9] 0.228 | [10] 0.105 | [11] 0.167 | [12] 0.081

C[C@]12CCC(=O)C=C1CCc1ccc(O)cc12
inactive: [3] 0.081 | [4] -0.029 | [5] 0.111 | [6] 0.113

CC(C)c1cc2c(c(O)c1O)[C@@]1(C(=O)O)CCCC(C)(C)[C@@H]1CC2
inactive: [3] 0.0242 | [4] 0.0347 | [5] 0.115 | [6] 0.191

CCC(C)C(=O)OC1CC2(C)C(c3ccoc3)OC(=O)CC23OC2(C)OC34C(OC(=O)C(C)C)C3(O)C(OC(=O)C5(C)OC5C)C5(C)CC3(O)C(C)(C5CC(=O)OC)C14O2 (centres undefined)
inactive: [3] 0.108 | [4] -0.0058 | [5] 0.0939 | [6] 0.12

CC(=O)OC1CCC2(C)C(CCC3C2CCC2(C)C(C4=CC(=O)OC4)C(OC(C)=O)CC32O)C1 (centres undefined)
active: [5] -2.02 | [6] -2.26
inactive: [3] -0.0585 | [4] -0.416

CO[C@H]1C[C@H](O[C@H]2CC[C@@]3(C)[C@H](CC[C@@H]4[C@@H]3CC[C@]3(C)[C@@H](C5=CC(=O)OC5)[C@@H](OC(C)=O)C[C@]43O)C2)O[C@@H](C)[C@@H]1O
active: [3] -0.578 | [4] -1.73 | [5] -3.54 | [6] -4.25

CC(=O)O[C@@H]1CC[C@@]2(C)[C@@H](CC[C@@H]3[C@@H]2CC[C@]2(C)C(=O)CC[C@@H]32)C1
inactive: [3] 0.0923 | [4] 0.0254 | [5] 0.0362 | [6] 0.0893

C[C@H]1O[C@@H](O[C@H]2[C@@H](O)C[C@H](O[C@H]3[C@@H](O)C[C@H](O[C@H]4CC[C@@]5(C)[C@H](CC[C@@H]6[C@@H]5CC[C@]5(C)[C@@H](C7=CC(=O)OC7)[C@@H](O)C[C@]65O)C4)O[C@@H]3C)O[C@@H]2C)C[C@H](O)[C@@H]1O
active: [3] -0.13 | [4] -0.332 | [5] -1.73 | [6] -1.76

CC(=O)OC1CC(OC2C(O)CC(OC3C(O)CC(OC4CCC5(C)C(CCC6C5CC(O)C5(C)C(C7=CC(=O)OC7)CCC65O)C4)OC3C)OC2C)OC(C)C1OC1OC(CO)C(O)C(O)C1O (centres undefined)
inactive: [3] 0.0557 | [4] -0.286
active: [5] -2.91 | [6] -3.01

C[C@]12CC[C@H](O)C[C@H]1CC[C@@H]1[C@@H]2CC[C@]2(C)[C@@H](C3=CC(=O)OC3)[C@@H](O)C[C@]12O
inactive: [3] 0.0825 | [4] 0.115 | [5] 0.137 | [6] 0.0999
